Here are results for six compounds from PubChem BioAssay (NCATS).

Each structure is given as a SMILES string. Where “and” joins values, the source holds several entries; their conditions need not be identical. Equal values may be shown once. Inconclusive results are not listed. Calls of active or inactive are those of the source. The call rests on the fitted dose curve; in most records, active means well fitted curve in the direction sought with a large enough effect; inconclusive means small, poorly fitted or top-dose-only effect, or another doubt; inactive means no such curve, though single readings can be large; an effect the other way counts as inactive or inconclusive.

Experiment [1] has as its system Zika virus NS2B-NS3 protease (linked construct). Kind of experiment: Primary screen NINDS Rhodamine qHTS for Zika virus inhibitors (AID 1347160). Further: nearly all actives have a fitted effect of over 55% in size. Summed up:
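Purified NS2B-NS3 protease with the NS2B hydrophilic domain joined by a flexible linker (25 nM) in 10 mM Tris-HCl pH 8.0, 0.01% Tween 20, preincubated 15 min at RT with compound; Rhodamine110 peptide substrate 1.5 µM; fluorescence change over 15 min; 4-parameter Hill fit.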

The target of experiment [2] is Calcium and integrin-binding protein 1 (Homo sapiens) (UniProt Q99828). Nature of the experiment: Primary qHTS for Identification of Calcium Integrin Binding Protein 1 (CIB1) Competitor (AID 1508620).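 Further: GST tagged CIB1 binding a fluorescein labelled alphaIIb integrin peptide tracer; top concentration of the series differs between compounds.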 Summed up:
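Fluorescence polarization competition: CIB1-GST (1 uM final) preincubated with compound 15 min at room temperature, then FITC-labeled alphaIIb peptide (100 nM final) added for another 15 min. Polarization read at Ex 480/Em 540.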

The nature of experiment [3]: Primary qHTS for inhibitors of nuclear receptor binding SET domain protein 2 (NSD2) in an isogenic RCH-ACV NSD2 p.E1099K mutant (9B) (AID 1645876; further: nearly all actives have a fitted effect of over 70% in size; further: potency means the concentration at half of the fitted maximal effect). (qHTS replaces the single test concentration by a dilution series.)
Experiment [4] can be described thus: Primary qHTS for inhibitors of nuclear receptor binding SET domain protein 2 (NSD2) in an RCH-ACV wild type WT cells (2C) (AID 1645877). Further: nearly all actives have a fitted effect of over 70% in size. Further: potency means the concentration at half of the fitted maximal effect.
Experiment [5] addresses Glutathione peroxidase 1 (Homo sapiens) (UniProt P07203). Nature of the experiment: Primary qHTS Assay for Inhibitors of Recombinant Selenoprotein Glutathione Peroxidase 1 (GPX1) (AID 1845191). Further: nearly all actives have a fitted effect of over 65% in size. Summed up:
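Recombinant GPX1 (10 nM final) was preincubated with compound for 30 min at room temperature, then reacted with 1 mM GSH, 0.5 mM CHP, 0.5 mM NADPH and 100 nM glutathione reductase; NADPH fluorescence (340/450 nm) was read at 0 and 15 min.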

Experiment [6] concerns the target Phospholipid hydroperoxide glutathione peroxidase GPX4 (Homo sapiens) (UniProt P36969). Nature of the experiment: Primary qHTS Assay for Inhibitors of Recombinant Selenoprotein Glutathione Peroxidase 4 (GPX4) (AID 1845192). Further: nearly all actives have a fitted effect of over 65% in size. To be noted: outcome: dose series up to 50 µM unless noted. The gist of the method:
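GR-coupled readout: 100 nM GR, 1 mM GSH, 0.5 mM NADPH; NADPH fluorescence (ex 340/em 450 nm) read at t=0 and after 15 min RT. GPX4 200 nM, preincubated 30 min with compound; substrate 0.5 mM CHP.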

Experiment [7] has as its target Luciferin 4-monooxygenase (Photinus pyralis) (UniProt P08659). Nature of the experiment: Primary firefly luciferase (FLuc) qHTS assay for identification of artifact compounds. (AID 1845220). Further: nearly all actives have a fitted effect of over 60% in size. The gist of the method: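 qHTS, 15 min compound preincubation with substrate (10 uM luciferin, 10 uM ATP) at RT, then 10 nM FLuc; 5 min; luminescence; % inhibition vs no-enzyme/DMSO controls, 4-parameter Hill fit.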

The nature of experiment [8]: Primary fluorescence-based thiol-reactive (MSTI) qHTS assay for identification of artifact compounds. (AID 1845221).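 Further: thiol-reactive compounds lower the probe fluorescence signal; nearly all actives have a fitted effect of over 65% in size.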 The gist of the method: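 qHTS titration of compound; 4 uM MSTI, PBS pH 7.4, 2% DMSO; 1 h RT, dark; fluorescence 525/598 nm; normalized to Acetyl-MSTI and MSTI; 4-parameter Hill fit.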
Experiment [9] relates to Nanoluciferase (engineered Oplophorus gracilirostris luciferase). Nature of the experiment: Primary Nanoluciferase (NLuc) qHTS assay for identification of artifact compounds. (AID 1845222). Summed up: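 Luminescence read-out of secreted NLuc in S16 cell conditioned medium (1:55); compounds tested with 15 min RT preincubation, then Nano-Glo substrate 1:100, 5 min. % inhibition vs no-enzyme and DMSO controls, 4-parameter Hill fit.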

Experiment [10] can be described thus: Primary redox qHTS assay for identification of artifact compounds. (AID 1845223). The gist of the method: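 Amplex Red (25 uM) and HRP (250 mU/mL) in HBSS, with compounds for 15 min, then 250 uM DTT for 30 min, room temperature, dark. Fluorescence 525/598 nm read; normalized to DMSO and 10 uM DA3003; Hill fit.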
Experiment [11] deals with C33A. Kind of experiment: Primary qHTS to identify gynecologic anti-cancer compounds using libraries of approved drugs and bioactive compounds (AID 1345084). Further: nearly all actives have a fitted effect of over 55% in size. Further: potency means the concentration at half of the fitted maximal effect. To be noted: Gynecologic cancer cell panel viability, ATPlite luminescence, 48 h; series mostly up to 57.5 µM. The gist of the method: (§1)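 Cells, 1,000 per well, were allowed to settle for 16 h at 37 C before compound addition. Five concentrations were tested for 48 h, and viability was read by ATPlite luminescence after 15 min at room temperature.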

Experiment [12] has as its system CASKI. The experiment is described as above. To be noted: Gynecologic cancer cell panel viability, ATPlite luminescence, 48 h; series mostly up to 57.5 µM. Summed up: as §1
A general note: In ATP-based viability assays light output follows the ATP content of the culture.

The subject of experiment [13] is Es-2. The experiment is described as above. The settings on record: Gynecologic cancer cell panel viability, ATPlite luminescence, 48 h; series mostly up to 57.5 µM. The gist of the method:
as §1

Experiment [14] relates to HeLa. The experiment is described as above. The settings on record: Gynecologic cancer cell panel viability, ATPlite luminescence, 48 h; series mostly up to 57.5 µM. Summed up: as §1
Experiment [15] concerns Hek293T. The description is as above. To be noted: Gynecologic cancer cell panel viability, ATPlite luminescence, 48 h, control line for the selectivity index; series mostly up to 57.5 µM. Summed up:
as §1

The test system of experiment [16] is JEG-3. Described as above. The settings on record: Gynecologic cancer cell panel viability, ATPlite luminescence, 48 h; series mostly up to 57.5 µM. Summed up: as §1
The test system of experiment [17] is OV90. Described as above. To be noted: Gynecologic cancer cell panel viability, ATPlite luminescence, 48 h; series mostly up to 57.5 µM. The gist of the method:
as §1

The subject of experiment [18] is Tov-21-G. The experiment is described as above. To be noted: Gynecologic cancer cell panel viability, ATPlite luminescence, 48 h; series mostly up to 57.5 µM. The gist of the method:
as §1

In experiment [19] the test system is Tov112D. The description is as above. To be noted: Gynecologic cancer cell panel viability, ATPlite luminescence, 48 h; series mostly up to 57.5 µM. Summed up: as §1
For experiment [20], the system named is CAOV3. Described as above. The settings on record: Gynecologic cancer cell panel viability, ATPlite luminescence, 48 h; series mostly up to 57.5 µM. The gist of the method: as §1

Chain of Glutathione peroxidase 1 (Homo sapiens) (P07203 whole entry, looked up): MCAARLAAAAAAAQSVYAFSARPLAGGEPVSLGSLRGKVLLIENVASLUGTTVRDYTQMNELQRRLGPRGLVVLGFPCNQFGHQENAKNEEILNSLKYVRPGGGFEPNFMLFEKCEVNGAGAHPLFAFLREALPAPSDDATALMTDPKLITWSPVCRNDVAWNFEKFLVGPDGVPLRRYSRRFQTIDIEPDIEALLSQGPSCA
Chain of Phospholipid hydroperoxide glutathione peroxidase GPX4 (Homo sapiens) (P36969 whole entry, looked up): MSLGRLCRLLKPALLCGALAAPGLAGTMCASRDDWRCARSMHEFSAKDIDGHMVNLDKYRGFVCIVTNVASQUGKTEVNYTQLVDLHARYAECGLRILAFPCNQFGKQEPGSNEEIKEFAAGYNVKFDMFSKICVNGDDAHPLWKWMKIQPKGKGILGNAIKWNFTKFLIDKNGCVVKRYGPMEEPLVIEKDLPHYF
Chain of Calcium and integrin-binding protein 1 (Homo sapiens) (Q99828 whole entry, looked up): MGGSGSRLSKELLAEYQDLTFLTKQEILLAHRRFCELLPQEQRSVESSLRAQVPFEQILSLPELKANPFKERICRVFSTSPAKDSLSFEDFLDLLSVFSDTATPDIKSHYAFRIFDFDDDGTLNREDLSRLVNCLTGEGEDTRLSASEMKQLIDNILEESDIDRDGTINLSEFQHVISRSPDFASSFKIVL

In the case of `CCOC(=O)CCC(=O)O[C@H]1[C@H](O[C@@H]2[C@@H](C)[C@H](O[C@H]3C[C@@](C)(OC)[C@@H](O)[C@H](C)O3)[C@@H](C)C(=O)O[C@H](CC)[C@@](C)(O)[C@H](O)[C@@H](C)C(=O)[C@H](C)CC2(C)O)O[C@H](C)C[C@@H]1N(C)C` (stereo not given in full), the Potency entry in [1], in experiment [3], in [4], in experiment [5], in [6] and in [7] was “inactive” each time. The Potency entry in experiment [8], in experiment [9], in [10], in [11], in experiment [12] and in experiment [13] was “inactive” each time. Also, the Potency entry in experiment [14], in [15], in [16], in [17], in experiment [18] and in experiment [19] was “inactive” in each case. Also, in experiment [2], the outcome was inactive.
As to `COc1cc2nc(-c3cc(F)ccc3O)nc(N[C@@H]3CNC[C@H]3C(C)(C)O)c2cc1OC`, the Potency entry in experiment [1], in [5], in experiment [6], in experiment [7], in experiment [8] and in experiment [9] was “inactive” throughout. Further, the Potency result in experiment [11], in experiment [12], in experiment [13], in experiment [14], in experiment [15] and in experiment [16] was “inactive” each time. For the same compound, the Potency result in experiment [17], in [18] and in [19] was “inactive” throughout. Also, in [2], the result was inactive. In addition, the Potency in experiment [3] is 4.59 µM (active) and 1.48 µM (active); in experiment [4] it was 4.09 µM (active) and 1.66 µM (active).
Take `CC[C@H](C)[C@H]1O[C@]2(CC[C@@H]1C)C[C@@H]1C[C@@H](C/C=C(\C)[C@@H](O[C@H]3C[C@H](OC)[C@@H](O[C@H]4C[C@H](OC)[C@@H](O)[C@H](C)O4)[C@H](C)O3)[C@@H](C)/C=C/C=C3\CO[C@@H]4[C@H](O)C(C)=C[C@@H](C(=O)O1)[C@]34O)O2`: the Potency entry in experiment [1], in experiment [7], in experiment [9], in experiment [10], in experiment [11] and in experiment [20] was “inactive” in each case. Also, the Potency entry in experiment [12], in experiment [13], in experiment [14], in [16], in experiment [17] and in experiment [18] was “inactive” throughout. In experiment [19], the Potency result is “inactive”. For the same compound, the result in [2] was inactive. In [3], the Potency was 20.5 µM (active).
Turning to `CC(=O)Nc1ccc(C(=O)Nc2ccccc2N)cc1`, the Potency entry in [1], in [5], in experiment [6], in [7], in [8] and in [9] was “inactive” in each case. The Potency result in experiment [10], in experiment [11], in [20], in experiment [12] and in experiment [19] was “inactive” throughout. Further, in experiment [2], the outcome was inactive. For the same compound, the Potency in experiment [3] is 3.55 µM (active) and 3.72 µM (active); in experiment [4], 2.82 µM (active) and 3.72 µM (active); in [17], 3.98 µM (active).
On to `COc1ccc(C2(CNC(=O)[C@](C)(Cc3c[nH]c4ccccc34)NC(=O)Nc3ccc([N+](=O)[O-])cc3)CCCCC2)nc1`, for which the Potency result in experiment [1], in experiment [5], in experiment [6], in experiment [7], in [8] and in [9] was “inactive” throughout. The Potency result in experiment [10], in experiment [11], in experiment [20], in experiment [12], in [13] and in experiment [14] was “inactive” in each case. For the same compound, the Potency entry in [15], in experiment [16], in [17], in experiment [18] and in experiment [19] was “inactive” each time. For the same compound, the Potency in [4] was 20.5 µM (active).
As to `C=C1C(=O)O[C@@H]2C[C@@H](C)[C@]34C[C@]5(C(=O)O[C@H]6CC(C)=C([C@H](C)CCCO)[C@H](OC(=O)C(C)CC)[C@H]65)[C@@H](C(C)=C3C[C@@H]12)[C@H]4OC(C)=O` (stereo not given in full), the Potency entry in experiment [1], in [5], in [6], in [7], in experiment [9] and in experiment [10] was “inactive” throughout. Besides, the Potency result in experiment [11], in experiment [12], in [13], in [14], in experiment [16] and in experiment [17] was “inactive” each time. Moreover, in experiment [19], the Potency entry was “inactive”. Also, the result in [2] was inactive. Further, in experiment [3], the Potency was 2.16 µM (active).
